Screening data as filed in PubChem.
This excerpt belongs to a sample that is enriched for hits.
ClpP mod: qHTS Assay for Activators of ClpP | purified B. subtilis ClpP, FRET peptide cleavage, 20 min | Potency, µM (doses to about 57.5 µM), for the others: top-dose activity change, negative = active | 1.9% of 340,000 active; active = well fitted falling curve with a large enough effect; inconclusive = small, poorly fitted or top-dose-only effect; inactive = no such curve, though single readings can be large or run the other way; also: the source files actives as falling curves though it sought activators and does not explain the sign; nearly all actives have a fitted effect of over 65% in size
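ClpP 10 microg/mL final, pH 8 Tris/KCl buffer with BSA, glycerol, Tween-20; compound pinned in; FRET-FV substrate; RT 20 min; Ex320/Em430; ΔFRET vs ADEP 5.8 microM, DMSO, no enzyme.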
a7 integrin act: activators of alpha7 integrin expression for muscular dystrophy; AID 624291; 0.064% of 350,000 active; alpha7betagal myoblasts, beta-gal FDG fluorescence, 48 h; Potency, µM (titrated, usually from 38.3 µM), without a hit: top-dose activation, usual class: activators;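 also: 100% = response of the positive control SU9516; nearly all actives have a fitted effect of over 60% in size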
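alpha7betagal+/- myoblasts (passage 13, 250/well) treated 48 h at 37C with compounds at 1:260 dilution of DMSO stock. Lysed, then beta-galactosidase activity read as FDG fluorescence (ex 480/em 540) after 30 min, with pre-read for autofluorescence.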
USP2a block: inhibitors of human ubiquitin-specific protease USP2a | O75604 | USP2 core, Ub-CHOP2 coupled fluorogenic reporter, 485/531 | Potency, µM (series often up to 38.3 µM), without a hit: top-dose activity change, negative = inhibition, hits mostly inhibitors | 0.01% of 330,000 active;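 also: plate controls were DMSO wells for no effect and full inhibition by NEM control for full effect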
Target sequence (O75604 whole entry, looked up): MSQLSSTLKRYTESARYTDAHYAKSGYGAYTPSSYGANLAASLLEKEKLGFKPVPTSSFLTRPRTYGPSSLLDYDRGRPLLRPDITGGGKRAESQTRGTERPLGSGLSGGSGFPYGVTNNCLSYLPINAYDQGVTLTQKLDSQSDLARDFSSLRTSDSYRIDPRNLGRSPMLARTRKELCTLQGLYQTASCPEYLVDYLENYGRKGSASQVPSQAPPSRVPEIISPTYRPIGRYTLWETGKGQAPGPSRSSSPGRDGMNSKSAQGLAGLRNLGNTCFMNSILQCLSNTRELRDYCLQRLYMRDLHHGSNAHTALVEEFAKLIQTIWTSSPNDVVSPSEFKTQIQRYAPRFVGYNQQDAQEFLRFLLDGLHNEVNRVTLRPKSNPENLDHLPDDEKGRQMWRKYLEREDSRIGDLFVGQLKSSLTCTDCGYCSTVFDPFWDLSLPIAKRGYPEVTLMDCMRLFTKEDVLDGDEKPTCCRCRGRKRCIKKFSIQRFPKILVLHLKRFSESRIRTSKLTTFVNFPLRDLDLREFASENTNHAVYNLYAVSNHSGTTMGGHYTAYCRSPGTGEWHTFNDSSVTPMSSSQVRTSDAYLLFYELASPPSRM
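USP2 core (10nM final) preincubated 30min RT with compound in 20mM Tris-HCl pH 8.0, 2mM CaCl2, 2mM beta-mercaptoethanol, 0.05% CHAPS; 25nM Ub-CHOP2 plus 25nM reporter substrate added, fluorescence (Ex485/Em531) read after 60min.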
MmCpn inh: M. maripaludis TRiC chaperonin inhibition; AID 504842; Potency, µM (top dose mostly 76.9 µM), inactives show at the top dose activity, negative = inhibition, actives largely listed as inhibitors; purified Mm-Cpn ATPase, ADP Transcreener TR-FRET; 0.031% of 330,000 active; also: % is scaled to controls: 0 for no effect and ±100 for the full control effect; nearly all actives have a fitted effect of over 80% in size
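TR-FRET (320 nm excitation; 590 and 665 nm emission) reports ADP made from 10 uM ATP by 25 nM enzyme; compounds were preincubated 10 min, reaction run 30 min, both at 37°C.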
Eya2 phos inh: blocks the phosphatase activity of human Eya2; 0.006% of 330,000 active; Potency, µM (series often up to 76.9 µM), for the others: at the highest dose activity, negative = inhibition, actives largely listed as inhibitors; O00167; recombinant Eya2, OMFP fluorescence dephosphorylation (OMFP is methylfluorescein phosphate); also: % is scaled to controls: 0 for no effect and ±100 for the full control effect
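Eya2 (0.2 uM) preincubated 10 min at ambient with compound, then OMFP substrate added at 50 uM; 10 min reaction in 50 mM HEPES pH 7.5, 50 mM NaCl, 5 uM MgCl2, 0.05% BSA, 1 mM DTT. Fluorescence read at Ex 485/Em 525 nm.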
p53 reactivator: restores transcriptional activity of mutant p53 | AID 504706 | H1299 p53-A138V BP100-luciferase reporter, luminescence, 24 h | Potency, µM (top dose mostly 92.2 µM), for inactives: at the top dose activity change, positive = activation, usual class: activators | 0.063% of 320,000 active; also: % of control where 0% means no effect; nearly all actives have a fitted effect of over 45% in size
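p53-null H1299 cells stably carrying temperature-sensitive p53-A138V and a BP100-luciferase reporter were pinned with compounds (4-point, 1:5 series) and held 24 hrs at 37 deg C. Luminescence was read 10 min after detection reagent.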
Starred values were filed as active, the others as inactive; ? = inconclusive; . = not tested or not shown. Unless noted, calls follow the shape of the dose curve; as a rule, active = well fitted curve in the direction sought with a large enough effect; inconclusive = small, poorly fitted or top-dose-only effect, or another doubt; inactive = no such curve, though single readings can be large; an effect the other way counts as inactive or inconclusive. Potency is read from the fitted curve at half-maximal effect.

SMILES	ClpP mod	a7 integrin act	USP2a block	MmCpn inh	Eya2 phos inh	p53 reactivator
Cn1nnc2c(NCc3ccco3)ncnc21	1.4%	.	.	.	.	.
Cc1c(/C=N/Nc2ccc(F)cc2)c(O)n(C)c(=O)c1C#N	-19.7%	7.08µM*	3.2%	1.8%	-2.7%	1.8%
COc1cc2c(cc1NC(=O)Nc1ccc(C)cc1)oc1ccccc12	35.5µM*	0.4%	-0.3%	-0.5%	16.9%	12.0%
CC(C)(C)n1nnnc1C(c1cc2cc3c(cc2[nH]c1=O)OCCO3)N1CCSCC1 (centres undefined)	25.1µM*	31.7%	-0.6%	-15.0%	-3.1%	-12.1%
Cc1cccc2[nH]c3c(=O)n(CCN4CCNCC4)cnc3c12	?	3.9%	2.0%	-0.7%	11.2%	-2.1%
NC(=O)c1ccccc1N=Cc1ccccn1	25.1µM*	-1.2%	1.8%	-1.4%	6.9%	15.9%
O=C(OC(C(=O)N1CCOCC1)c1ccccc1)c1c2c(nc3ccccc13)CCCC2 (centres undefined)	-15.6%	.	.	.	.	.
O=S(=O)(NCCc1cn2ccccc2n1)c1ccc(-c2ccccc2)cc1	-4.7%	-14.8%	3.6%	0.2%	8.9%	-12.3%
CC(Oc1ccc(-c2ccccc2)cc1)C(=O)N1CCOCC1 (centres undefined)	25.1µM*	-3.8%	-0.1%	-2.1%	-4.9%	11.7%
CCCCCC(=O)Nc1ccc(S(=O)(=O)Nc2nccnc2OC)cc1	25.1µM*	-34.3%	1.7%	0.3%	?	-5.2%
NS(=O)(=O)c1ccc(NC(=O)c2cnn3c2NC(=C2CC2)C=C3C(F)F)cc1	-1.0%	.	.	.	.	.
CCC(=O)Nc1cc2nn(-c3ccc(C)cc3)nc2cc1C	4.7%	-37.2%	7.6%	1.8%	4.7%	12.0%
O=C(Nc1ccccc1)c1ccccc1N=Cc1cccc(O)c1	.	0.4%	0.5%	-1.6%	-20.8%	-5.3%
CC1(C)Cc2c(C#N)c(NCC3CCCO3)nc(-c3ccco3)c2CO1 (centres undefined)	11.2µM*	4.6%	2.5%	-1.2%	5.5%	-1.8%
CC1=CC(c2ccc(Cl)cc2)n2nc(NC(=O)c3ccccc3)nc2N1 (centres undefined)	?	3.2%	-0.2%	-6.0%	-1.1%	-6.9%
O=CC(=O)c1ccc(Cl)cc1	0.3%	.	.	.	.	.
Cc1nc(NCCO)c(C#N)c2c1COC(C)(C)C2	22.4µM*	1.4%	0.4%	1.3%	-24.9%	3.3%
CCOc1ccc2c(c1)c(=O)c(C(=O)c1ccc(CC)cc1)cn2CC(=O)Nc1ccc2c(c1)OCCO2	1.4%	.	.	.	.	.
COc1ccc(-n2ccnc2SCC(=O)Nc2nnc(C)s2)cc1	-5.5%	.	.	.	.	.
COc1nc(C#N)nc(N2CCCCC2)n1	-1.4%	.	.	.	.	.
CCCCNC(=O)Cn1c(SCc2ccccc2C)nc2ccncc21	-7.2%	.	.	.	.	.
CCc1ccc(N2C(=O)c3ccc4c5c(ccc(c35)C2=O)CC4)cc1	25.1µM*	4.5%	-0.8%	0.0%	?	-0.2%
COc1cc2nc(N3CCCN(C)CC3)nc(Nc3ccncc3)c2cc1OC	4.3%	.	.	.	.	.
CCOC(=O)CSc1nc2cc(OC)ccc2cc1C#N	31.6µM*	-12.9%	0.5%	-11.4%	16.4%	?
Cc1cc(C)n(-c2nc3ccccc3nc2N2CCN(c3cccc(C(F)(F)F)c3)CC2)n1	-2.1%	.	.	.	.	.
CCc1nc2c(c(SC)nn2-c2ccccc2)c(N)c1C(=O)OC	31.6µM*	13.5%	-1.1%	-0.1%	-1.6%	-0.5%
COCCNC(=O)c1ccc2c(c1)NC(=O)C(CS(=O)(=O)Cc1ccc(F)cc1Cl)N2 (centres undefined)	15.8µM*	.	.	.	.	.
COc1ccccc1C(=O)Nc1ccc(-c2cc(C(F)(F)F)nn2-c2ccccc2)cc1	22.4µM*	.	.	.	.	.
